Our source for the activity change, negative = inhibition values is PubChem BioAssay AID1259415 (National Center for Advancing Translational Sciences (NCATS), 2018).

Each structure is given as a SMILES string. Values joined by “and” are separate entries in the source; they are usually repeats but may differ in a detail not shown here. Equal values may be shown once. Out of some 410,000 compounds screened, about 18,000 (4.4%) were called active. Not shown: some 7% with an inconclusive outcome. No stated cut-off is given here; in the data, active means activity change below about -60%; inconclusive means no clear call, values can overlap the other calls; inactive means above about -39%. The sample as a whole holds a higher share of actives than the screen did. More than one record can exist for a structure, and the calls need not agree.
On the % scale 0 is the no-effect control and ±100 the full control effect.

A short description of the assay: qHTS Assay for inhibitors of the human cytomegalovirus (HCMV). As to conditions: HFF cells, HCMV-luciferase reporter, 72 h; at 57.5 µM; stronger effect = lower value. The source says: NCGC Assay Overview: Infection with human cytomegalovirus (HCMV) continues to pose significant threats for pregnant women and immunocompromised hosts. HCMV causes serious morbidity and mortality in transplant recipients, and congenital HCMV is the leading infectious cause of mental retardation and deafness in children. In the 1990s, the annual costs associated with the disease burden of congenital CMV were estimated at around $2 billion. A HCMV vaccine is not available yet and HCMV therapies result in intolerable side effects and emergence of drug resistant viruses. […] Towards this goal we have developed and characterized a luciferase HCMV reporter that was initially used in 96 well plates and then optimized to 1536-well plates for utilization in screening of the MLSMR collection, the NGCG diversity collection and the NCGC Pharmaceutical Collection of approved and investigational drugs.
NCGC Assay Protocol Summary:
This is a cell-based assay for HCMV inhibition in HFFs cells. The screening used 2 compound doses and the HCMV-luciferase at MOI of 1 PFU/cell. Cells were treated and infected with HCMV. At 72 h post infection cell lysates were collected and luciferase activity was determined using the Glomax-Multi + Detection System (Promega, Madison, WI). Data were normalized to the controls for basal activity (buffer only) and known HCMV inhibitors Salinmoycin.
1536-well assay protocol for the assay:
(1) Add 3 ul CMV/HFF cell culture. 1000 cells/well in DMEM nirmal media.
(2) Incubate 16 hr at 37C.
(3) Add 23 nl control compound, 10uM of Salinomycin.
(4) Add 23 nl compounds in DMSO solution.
(5) Add 3 ul CMV suspension. Final 1 puf/ul, Virus stock 2000pfu/ul
(6) Incubate 72 hrs at 37C.
(7) Add 4 ul OneGlo Luc Reagent.
(8) Incubate 5 min at room temperature.
In general terms: Quantitative high-throughput screening tests each substance at several concentrations.
Take `Cc1ccc(Cl)cc1NC(=O)C1CCN(S(C)(=O)=O)CC1`: the activity change, negative = inhibition was 22% (inactive). The same measure for `Cc1cc(F)ccc1NS(=O)(=O)c1ccc(-n2cccn2)cc1`: -27.3% (inactive); for `C[C@@H]1CCCCO[C@H](CN(C)Cc2ccccc2)[C@@H](C)CN([C@H](C)CO)C(=O)c2cc(NS(=O)(=O)c3ccc(Cl)cc3)ccc2O1`: -31.2% (inactive).

As to `O=C(NCc1ccccc1)C1=C[C@@H](C2CCCCC2)C[C@@H](OCc2ccc(CO)cc2)O1`, the activity change, negative = inhibition was -86.3% (active). With `CC(=O)N1CCCc2cc(S(=O)(=O)N3CCC(C(=O)NCc4ccc(C)cc4)CC3)ccc21`, the activity change, negative = inhibition was -4.1% (inactive). The same measure for `Cc1ccccc1N(C(=O)CNC(=O)c1cccs1)C(C(=O)NC1CCCC1)c1ccncc1` (stereo not drawn): 62.4% (inactive). Consider `Cc1cc2ccccc2n1CCNC(=O)c1ccc(F)cc1`, for which the activity change, negative = inhibition is 0.319% (inactive). For `O=C(NCc1nnnn1-c1ccc(Cl)cc1)c1ccc2c(c1)OCO2` the value was 21% (inactive); for `Cc1cccc2cc3c(N)c(C(=O)N4CCCc5ccccc54)sc3nc12`, -66.1% (active); for `CC(C)(C)c1cc[n+](-c2[nH]c(=O)sc2/C=N/N=C(\[O-])c2ccccc2)cc1`, -35.8% (inactive).

`CCOc1cc(-c2nnc(SCC(=O)NC3CCCC3)nc2-c2ccc(OC)c(OCC)c2)ccc1OC`: the activity change, negative = inhibition was 24.6% (inactive). For `CNc1cncc(-c2cccc(C(=O)N3CCOCC3)c2)n1` the value was 16.3% (inactive). Regarding `O=C(NCCc1ccc(F)cc1)c1ccc2nccnc2c1`, the activity change, negative = inhibition was 104% (inactive). For `CCOc1ccc(S(=O)(=O)c2cn(Cc3ccc(OC)cc3)c3ccc(F)cc3c2=O)cc1` the value was 5.49% (inactive); for `COc1cc(NC(=O)c2cncc(-c3ccc(C#N)cc3)c2)cc(C(=O)Nc2cccc(C(F)(F)F)c2)c1`, -78.9% (active) and -65.8% (active); for `Cc1oc2c(F)c(F)c(F)c(F)c2c1S(=O)(=O)Nc1cccc(C(F)(F)F)c1`, -97.8% (active). Consider `O=C1C=C(c2ccc(Cl)cc2)C(=O)N1Nc1ccccc1`, for which the activity change, negative = inhibition was -97.6% (active). For `OCC1(CCc2ccccc2)CCN(Cc2ccc3nsnc3c2)CC1` the value was 13.2% (inactive). The same measure for `COC(=O)c1cc(NC(=O)c2cnc(SC)nc2-c2ccccc2)cc(C(=O)OC)c1`: 22.8% (inactive); for `COc1cccc2c(C)c(C(=O)O)[nH]c12`: -2.81% (inactive); for `CCn1c(=O)c(=O)n(CC)c2cc(N3CCCCC3)c(NC(=O)c3cccc(F)c3)cc21`: -12.9% (inactive). For `O=C(Nc1cccn(Cc2ccccc2Cl)c1=O)NC1CCCCC1` the value was -37.7% (inactive); for `Cc1cc(C)nc(S/C=C/C(=O)c2ccccc2)n1`, -90.7% (active); for `CO/N=C/CC(=O)c1ccc(OC)cc1`, -35.1% (inactive).

As to `COC(=O)c1cc(NC(=O)c2nn(C)c(=O)c3ccccc23)cc(C(=O)OC)c1`, the activity change, negative = inhibition is -10.5% (inactive).

As for `CCOC(=O)c1c(S(=O)(=O)NCC(=O)Nc2ccc(Cl)c(C(F)(F)F)c2)c(C)n(C)c1C`, the activity change, negative = inhibition is -27.1% (inactive). The same measure for `Cc1ccc(C)c2sc(NC(=O)c3ccc(S(=O)(=O)N4CCCC4)cc3)nc12`: 37.4% (inactive). For `Cc1cccc(N=Nc2c(O)[nH]c3ccc(F)cc23)c1` the value was 101% (inactive); for `Cc1ccccc1CNC(=O)CCCn1nc(C)c2sc3ccccc3c2c1=O`, 14.7% (inactive). The same measure for `COc1ccc(C(C(=O)NC2CCCCC2)N(C(=O)CCl)c2ccccc2Cl)cc1` (stereo not drawn): -97.5% (active); for `CCOC(=O)c1cccc(NC(=O)c2cc(S(=O)(=O)N3CCCC(C)C3)cn2C)c1` (stereo not drawn): -10.5% (inactive); for `Cc1c(CN2CCC(CO)(CCOc3ccccc3)CC2)[nH]c2ccc(Cl)cc12`: -92.5% (active). As for `COc1ccc(N(C)C(=O)C2CCN(S(=O)(=O)c3cc(Br)cc4c3N(C(C)=O)CC4)CC2)cc1`, the activity change, negative = inhibition was 8.13% (inactive). The same measure for `COc1cc(OC)cc(C(=O)Nc2c(C(=O)Nc3ccc(F)cc3)oc3ccccc23)c1`: -7.35% (inactive); for `Cc1nnc(SCc2cc(=O)c3cc(F)ccc3[nH]2)n1C`: 17.7% (inactive); for `COc1ccc([N+](=O)[O-])cc1NCC(=O)c1ccc(C)cc1`: 23.3% (inactive). For `Cc1ccc(-n2nnnc2CNC(=O)c2ccccc2C)cc1C` the value was -15.5% (inactive); for `Cc1cccc(OP(=O)(Oc2cccc(C)c2)OC(c2ccccc2)C(F)(F)F)c1` (stereo not drawn), 19.6% (inactive). The same measure for `C=CS(=O)c1sc(Cl)c(N2CCOCC2)c1[N+](=O)[O-]` (stereo not drawn): -29.1% (inactive).

Turning to `Cn1c(C(=O)N2CCC(C(=O)N3CCN(c4ccccc4)CC3)CC2)cc2sccc21`, the activity change, negative = inhibition was -22.9% (inactive). Take `Cn1cnc2c1c(=O)n(Cc1ccccc1C#N)c(=O)n2C`: the activity change, negative = inhibition is -66.7% (active). For `O=C(NCc1ccccc1Cl)C1=Cc2cc(Br)ccc2OC1` the value was -3.65% (inactive); for `O=C(CSc1nc2c(c(=O)[nH]1)CN(Cc1ccc3c(c1)OCO3)CC2)Nc1cc(F)ccc1F`, -1.41% (inactive). The same measure for `COCCNC(=O)c1ccc(-n2c(SCc3cccnc3)nc3ccccc3c2=O)cc1`: -38.3% (inactive).

`Cc1c(C(=O)NCc2ccccc2Br)oc2ccc3c(c12)C(=O)CC(C)(C)O3`: the activity change, negative = inhibition is -2.86% (inactive). The same measure for `Cc1cc(Nc2cccc(C(F)(F)F)c2)nc2ccc(NC(=O)c3ccc(=O)[nH]c3)cc12`: -15.4% (inactive); for `COc1ccc(C(=O)c2c3ccc([N+](=O)[O-])cc3[n+]([O-])n2CCCN)cc1`: -65.8% (active); for `Cc1ccc(Cl)cc1NC(=O)C1CCCN(c2cnccn2)C1` (stereo not drawn): -33.4% (inactive) and -71.5% (active). For `CC(C)c1ccc(CN2C(=O)C(n3ccc4ccccc43)c3cccc(F)c32)cc1` (stereo not drawn) the value was -19.8% (inactive).

Take `Cc1cccc(-n2ccnc2SCC(=O)Nc2cccc3ccccc23)c1C`: the activity change, negative = inhibition is -0.357% (inactive). In the case of `Cc1ccc(C)c(Cn2c(C(=O)O)c(CNCc3cccs3)c3ccccc32)c1`, the activity change, negative = inhibition is -8.87% (inactive). As for `O=C(NCCCN1CCCCC1)C1CC(=O)N(CCc2ccccc2)C1` (stereo not drawn), the activity change, negative = inhibition is 0.846% (inactive). For the compound `O=C(C1CC(=O)N(c2ccc(Br)cc2)C1)N1CCCC1` (stereo not drawn), the activity change, negative = inhibition was -23.4% (inactive). The same measure for `CC(C)(CNC(=O)Cc1ccc(Cl)cc1Cl)N1CCOCC1`: -8.38% (inactive); for `COC(=O)C(C)C1Sc2ccccc2NC1=O` (stereo not drawn): -14.8% (inactive); for `CC(C)CN1Cc2cc(N3CCCCC3)ccc2-n2nncc2C1`: 10.2% (inactive). In the case of `O=C(NC1CCCCC1)C1CC(=O)N(CCc2ccccc2)C1` (stereo not drawn), the activity change, negative = inhibition is -109% (active).

Take `CCOc1ccc(C(=O)c2cn(Cc3ccccc3OC)c3ccc(F)cc3c2=O)cc1`: the activity change, negative = inhibition is -39% (inactive). For `CCOC(=O)N1CCN(C(c2ccnc3ccccc23)c2nnnn2-c2c(C)cccc2C)CC1` (stereo not drawn) the value was -0.353% (inactive). The same measure for `O=C(NCc1nnnn1-c1ccc(Cl)cc1)c1ccc([N+](=O)[O-])o1`: -63.2% (active); for `CC(=O)C[C@@H](O)CC(=O)[C@H]1OC(=O)CCCCCCc2ccccc21`: 6.44% (inactive); for `CC(C)c1ccc(S(=O)(=O)Nc2ccc(O)c(Sc3nc4ccccc4s3)c2)cc1`: -0.0854% (inactive). The same measure for `COc1ccc(S(=O)(=O)N2CCN(C(=S)NCC3CCCO3)CC2)cc1OC` (stereo not drawn): 4.06% (inactive). In the case of `CCC1CCCCN1S(=O)(=O)c1ccc(NC(=O)c2cc(=O)c3ccccc3o2)cc1` (stereo not drawn), the activity change, negative = inhibition was -21.4% (inactive).

For `CN(C)c1ccc(NC(=O)CSc2nc(-c3ccco3)cc(C(F)(F)F)n2)cc1`, the activity change, negative = inhibition is 13.1% (inactive). For `COc1cccc(NC(=O)CN(C)C(C)C(=O)Nc2ccc(C#N)cc2)c1` (stereo not drawn) the value was -15.8% (inactive); for `COc1ccc(CNC(=O)c2ccc(NC(=O)N3CC4CCCN4c4ccccc43)cc2)cc1` (stereo not drawn), -1.77% (inactive); for `O=C(COC(=O)CN1C(=O)C2CCCCC2C1=O)Nc1ccc(F)c(F)c1F` (stereo not drawn), -3.46% (inactive).

Turning to `Cc1cc(C)n(C(=O)c2ccc(C)c(S(=O)(=O)N3CCOCC3)c2)n1`, the activity change, negative = inhibition was -11.1% (inactive). In the case of `CC(C)(C)[C@H]1C=C(C(=O)NCc2ccccc2)O[C@@H](OCc2ccc(CO)cc2)C1`, the activity change, negative = inhibition was -2.88% (inactive). For `O=c1[nH]c2ccccc2n1C1CCN(C(c2ccnc3ccccc23)c2nnnn2Cc2ccccc2)CC1` (stereo not drawn) the value was -61.4% (active); for `Cc1cc(NC(=O)CC(C)C)cc(-c2nc3ncccc3o2)c1O`, 5.83% (inactive); for `Cc1ccc(O)c(NC(=O)c2cc(-c3ccc(F)cc3)no2)c1`, -17.5% (inactive). In the case of `CC(C)C[C@H]1CN([C@@H](CC(C)C)CN2CCC[C@@H]2CN2C(=O)C(=O)NC[C@@H]2Cc2ccccc2)C(=O)C(=O)N1CCc1ccccc1`, the activity change, negative = inhibition is -63.2% (active).

On to `COc1ccccc1CNC(=O)CCn1c(=O)c2ccccc2n(CC(=O)Nc2cccc(Cl)c2)c1=O`, for which the activity change, negative = inhibition was -39.6% (inactive). For `CCSc1nnc(NC(=O)c2cc(=O)c3cc(C)c(C)cc3o2)s1` the value was 1.6% (inactive). Take `COc1cc(C2OC(c3cc(OC)c(OC)c(OC)c3)C(C)C2C)cc(OC)c1OC` (stereo not drawn): the activity change, negative = inhibition was 54.8% (inactive). For `CCOc1ccccc1NC(=O)Cn1c(=O)n(Cc2ccco2)c(=O)c2sc3ccccc3c21` the value was 30.3% (inactive). Turning to `Cc1ccc(S(=O)(=O)N2CCc3cc(C(=O)Nc4ccc(Cl)cc4C)ccc32)cc1`, the activity change, negative = inhibition is 0.154% (inactive). The same measure for `CCCCCOC(=O)C1=C(C)Nc2nnnn2C1c1ccc(OC)c(OC)c1OC` (stereo not drawn): 13.7% (inactive); for `CC(=O)c1ccc(S(=O)(=O)N2CCN(c3nc4c(C)c(C)ccc4cc3C#N)CC2)cc1`: -87.3% (active); for `COc1ccc(C)cc1-n1c(-c2ccc(C)cc2)cc2c1CC(C)(C)CC2=O`: 5.24% (inactive). Regarding `COc1ccc(C(=O)C[n+]2ccc(C)cc2)cc1`, the activity change, negative = inhibition was 72% (inactive).
